Results reported in PubChem BioAssay (NCI).
This is part of a sample that, as a whole, favours compounds with a hit. Of some 83,000 tested, about 20% had one in any assay.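 Cells were grown in 96-well plates and exposed to the test compound at a single concentration for 48 hours; results are reported as percent growth, with values below 10 considered active.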 A number with no mark means an inactive call. Calls of active or inactive are those of the source.

Assays:
Assay in all cases: NCI-60 one-dose screen, 48 h (100 = growth as untreated, 0 = no growth, -100 = all killed)
Settings in all cases: 10 µM unless noted
NCI-H23 lung = test system: NCI-H23 lung
NCI-H226 lung = test system: NCI-H226 lung
NCI-H322M lung = test system: NCI-H322M lung
HOP-62 NSCLC = test system: HOP-62 NSCLC
NCI-H460 lung = test system: NCI-H460 lung
HOP-92 NSCLC = test system: HOP-92 NSCLC
A549/ATCC NSCLC = test system: A549/ATCC NSCLC
786-0 renal = test system: 786-0 renal
COLO 205 colon = test system: COLO 205 colon
DU-145 prostate = test system: DU-145 prostate
MALME-3M melanoma = test system: MALME-3M melanoma
MDA-MB-231 breast = test system: MDA-MB-231 breast
RXF 393 renal = test system: RXF 393 renal
SF-268 CNS = test system: SF-268 CNS
SF-295 CNS = test system: SF-295 CNS
SF-539 CNS = test system: SF-539 CNS
UACC-257 melanoma = test system: UACC-257 melanoma
M14 melanoma = test system: M14 melanoma
K-562 leukemia = test system: K-562 leukemia
NCI-H522 lung = test system: NCI-H522 lung

Structure (SMILES)	growth (NCI-H23 lung)	growth (NCI-H226 lung)	growth (NCI-H322M lung)	growth (HOP-62 NSCLC)	growth (NCI-H460 lung)	growth (HOP-92 NSCLC)	growth (A549/ATCC NSCLC)	growth (786-0 renal)	growth (COLO 205 colon)	growth (DU-145 prostate)	growth (MALME-3M melanoma)	growth (MDA-MB-231 breast)	growth (RXF 393 renal)	growth (SF-268 CNS)	growth (SF-295 CNS)	growth (SF-539 CNS)	growth (UACC-257 melanoma)	growth (M14 melanoma)	growth (K-562 leukemia)	growth (NCI-H522 lung)
Clc1ccc2c(NCCNc3nc(N4CCCCC4)nc4ccccc34)ccnc2c1	54.3%	-8.68% (active)	0.0479% (active)	-18.2% (active)	-39.4% (active)	-16% (active)	0.13% (active)	-36.9% (active)	-84.6% (active)	26.4%	-79.8% (active)	-85% (active)	-40.2% (active)	2.98% (active)	-81.3% (active)	-83.6% (active)	-70.2% (active)	-79.7% (active)	–	–
COc1cccc(-c2nc3sccn3c2-c2ccnc(NCCNS(=O)(=O)c3ccc(F)cc3)c2)c1	27.2%	24%	58.6%	43.7%	21.4%	41%	22.7%	41.6%	23.4%	26.3%	42.7%	55.6%	42.2%	34.7%	14.5%	55.5%	40%	23.9%	13.4%	–
CSc1nc(-c2cccc(NC(=O)CCl)c2)c(C#N)c(=O)n1C	49.1%	89.2%	107%	98.7%	93.3%	–	86.3%	53%	-20.2% (active)	77.3%	-72.6% (active)	65.9%	63.9%	61.5%	98.7%	38.6%	63.5%	–	11.4%	-73.7% (active)
CCOC(=O)c1sc(Nc2ccc(Cl)cc2)nc1C	19.3%	21.9%	53.4%	28.3%	19.3%	-20.9% (active)	15.2%	25%	11%	35.5%	36.7%	1.04% (active)	10.9%	30%	16.3%	25.3%	7.95% (active)	12.9%	–	–
O=c1ccccc(-c2ccc(Br)cc2)c1O	13.9%	18.2%	21.1%	10.6%	2.75% (active)	58%	11%	8.52% (active)	22.7%	20.3%	10.6%	32.9%	46.2%	12.8%	17.9%	-0.947% (active)	1.13% (active)	-10.8% (active)	–	–
O=C(Nc1ccc(Cl)cc1)c1cc2cc(F)ccc2cc1O	7.14% (active)	7.16% (active)	18.7%	12.1%	7.11% (active)	-11.4% (active)	6.09% (active)	15.7%	69.5%	26.7%	-3.12% (active)	-23.4% (active)	13.6%	23.6%	31.2%	17.7%	-23.8% (active)	15.9%	11.5%	–
Cn1cc(-c2nonc2-c2c[nH]c3ccccc23)c2cccnc21	54.4%	30.2%	88.6%	36.5%	21.6%	62.2%	36.2%	65.8%	37.6%	67.7%	50.5%	59.6%	36.1%	56.5%	51.4%	41.9%	55%	21.2%	12.7%	–
O=C(/C=C/c1cccc([N+](=O)[O-])c1)c1ccc(O)c(CN2CCN(c3cc4c(cc3F)c(=O)c(C(=O)O)cn4C3CC3)CC2)c1	37.3%	60.8%	61.4%	43.7%	37.1%	59%	32.2%	-11.2% (active)	60.1%	22%	78.2%	54.4%	-12.4% (active)	43.2%	50.1%	12%	63.1%	9.3% (active)	6.49% (active)	–
C=C1c2nc3ccccc3n2C=C(c2ccc(Cl)cc2)N1Cc1ccc(OC)cc1	54.2%	80.8%	101%	118%	81.3%	77.4%	84.5%	94%	71.1%	103%	99.3%	90.1%	77.5%	96.1%	94.9%	105%	90%	81.1%	59.2%	–
COC(=O)[C@@H]1CCCN1C(=O)[C@@H]1CCCN1C(=O)[C@H](Cc1ccccc1)NC(=S)Nc1cc(C(F)(F)F)cc(C(F)(F)F)c1	89.2%	80.2%	89.7%	89.8%	84.8%	58.9%	15.6%	82.4%	82.7%	40.4%	94.8%	62.8%	83.8%	35%	92.9%	94%	11.8%	89.3%	–	–
N#CCCN=Nc1c(O)[nH]c2ccc(F)cc12	96.3%	96.1%	103%	98.6%	101%	101%	111%	94.1%	118%	106%	99.2%	102%	103%	96.5%	101%	105%	118%	98%	119%	–
CC1=C/C(=C(\c2ccc(N(C)C)cc2)c2ccc([N+](C)(C)C)cc2)C=CC1=[N+](C)C	80.4%	88.4%	104%	37%	74.9%	56.5%	29.2%	94.7%	66%	51.5%	120%	93.9%	76.6%	92%	48.4%	78.6%	99.8%	77.5%	37.5%	–
